Assay outcomes (PubChem)
The full list was thinned out, with hits kept by preference.
Pf Dd2 inh: blocks in vitro growth of P. falciparum Dd2; P. falciparum Dd2 growth, SYBR Green, 72 h; 120,000 compounds, 4.3% hits; Potency, µM (doses to about 28.9 µM), inactives show at the top dose activity, negative = inhibition, actives largely listed as inhibitors; active = well fitted inhibition curve with a large enough effect;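 note: plate controls were DMSO vehicle for no effect and reference drug for full effect; nearly all actives have a fitted effect of over 65% in size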
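Readout: SYBR Green fluorescence, 485 nm excitation, 535 nm emission, after ~16 h lysis at 37C. Before that, Dd2-infected red cells (2.5% hematocrit) grew 72 h with compound, 29 uM top final concentration.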
* = called active by the depositor; i = inactive; [ ] = dose if it differs, or a comment. Potency is the fitted concentration of half-maximal effect.

SMILES	Pf Dd2 inh
CCc1noc(-c2ccn3c(CNC(=O)c4cccc5[nH]ccc45)nnc3c2)n1	-1%
CCc1ccc(NC(=O)c2ccc3c(c2)N(CC)C2CCCCCN2C3=O)cc1 (centres undefined)	-8%
Cc1nc2cc(C(=O)NC3CCCCCC3)ccc2n1-c1ccc(Br)cc1	18%
CCOc1ccc(-c2nnc(CCC(=O)NC(C)CC)c(=O)[nH]2)cc1 (centres undefined)	-18%
O=C(C1CCCCC1)N1CC(c2nnc(-c3ccncc3)o2)C2(CCOCC2)C1 (centres undefined)	-4%
CC(=O)c1ccc(N2CCN(c3ncnc4c3cnn4-c3cc(Cl)ccc3C)CC2)cc1	11µM*
O=C(CN1CCOCC1)N[C@@H]1CCOC[C@H]1Oc1ccc(C(=O)O)cc1	-3%
CCOC(=O)C1=C(CN(CC)Cc2ccccc2)NC(=O)NC1c1ccc(Cl)cc1 (centres undefined)	i
CCOC(=O)C1(Cc2ccccc2C(F)(F)F)CCN(C(C)Cc2cccc(C)n2)CC1 (centres undefined)	13µM*
O=C(c1ccc2nc(-c3ccccc3)cn2c1)N1CCOC(C(F)(F)F)C1 (centres undefined)	8%
CCOC(=O)c1c(C)oc2nc(C)nc(NCc3ccc(Cl)cc3)c12	i[5.79 µM]
CC(C)c1ccc(NC(=O)c2ccc(F)c(S(=O)(=O)N3CCN(c4ccccc4F)CC3)c2)cc1	i
Cc1ccc(CNC(=O)C2CCN(C(=O)c3nnn4cc(C)[nH]c(=O)c34)CC2)cc1	i
CCn1cnnc1CC1CCN(C(=O)c2ccc(OC)cc2OC)C1 (centres undefined)	-18%
CN1CCN(c2ncnc3sc4c(c23)CCN(Cc2ccco2)C4)CC1	11µM*
Cc1cccc(CNC(=O)CCc2conc2-c2ccc(F)cc2)c1	-8%
COc1cc(C(=O)Nc2ccc3nc(SCc4ccccc4)sc3c2)cc(OC)c1OC	i
Cc1noc(-c2cn(C3CCN(C(=O)c4ccc(C)s4)CC3)nn2)n1	i
COCCN1CCCCCC(O)c2cc(C(=O)NCCc3ccncc3)ccc21 (centres undefined)	-3%
Cc1ccc(-c2cn3c(n2)CO[C@@H](CNS(C)(=O)=O)C3)cc1	-1%[44.1 µM]
Cc1cc(C(F)(F)F)nc(CCNc2cc(C3CC(N)C3)nc(N)n2)n1 (centres undefined)	-21%
CC[C@H]1CN(C(=O)Nc2cccc(C(F)(F)F)c2)CC[C@H]1CC(=O)NCc1ccc(OC)cc1	i
COc1cccc(C(=O)N2CCOC[C@H](Oc3cccnc3)C2)c1	-3%[44.1 µM]
COc1ccc(C(=O)N2CCN(C(=O)COc3ccc(C)cc3)CC2)cc1OC	24%
Cc1ccc(-c2noc([C@@H]3C[C@H](NS(=O)(=O)c4ccc(F)cc4)CN3C)n2)cc1	i
SMILES	Pf Dd2 inh
CCC(C)NC(=O)C1COC2(CCCCC2)N1C(=O)c1cccc(F)c1 (centres undefined)	-23%
COc1ccc(C2C(C(=O)OC(C)(C)C)=C(C)N=C3SC=C(CC(=O)NCC4CC4)N32)cc1OC (centres undefined)	-30%
O=C(Cn1ncc2c3ccccc3n(Cc3ccccc3F)c2c1=O)NC1CCCCCC1	-24%
O=C(NCC1CN(C(=O)Cc2ccc3c(c2)OCO3)CC12CN(c1ccccc1)C2)c1ccccc1 (centres undefined)	i
COC1CCOC2(CCN(C(=O)CCCc3ccccc3)CC2)C1 (centres undefined)	7%
CCNC(=O)N1CCOc2ccc(CN3CCc4ccccc4C3)cc2C1	i
Cc1ccc(C)c(S(=O)(=O)c2cn(Cc3ccccc3)c3cc(N4CCCC4)c(F)cc3c2=O)c1	10µM*
O=C(C[C@@H]1O[C@H](CNCc2ccc(F)cc2)[C@@H](O)[C@H]1O)NCc1ccc(F)cc1	4%[44.1 µM]
COc1ccccc1NC(=O)Cn1c(=O)n(-c2cccc(Cl)c2)c(=O)c2sc3ccccc3c21	i
CC(C)(C)OC(=O)N1CCC(Cn2c(=O)[nH]c3cccnc32)CC1	-18%[44.1 µM]
Cc1ccc(NC(=O)Nc2cc3c(cc2N2CCCCC2)n(C)c(=O)n3C)cc1Cl	i
COc1cccc(CNC(=O)CN2C(=O)NC3(CCS(=O)(=O)CC3)C2=O)c1	-22%
CC(C)C(=O)NCC(c1ccc2c(c1)OCO2)N1CCN(c2ccccc2)CC1 (centres undefined)	7%
CNCc1ccc(C(F)(F)F)cc1	-1%[44.1 µM]
Cn1cnc2ccc(-c3cccc(C(F)(F)F)c3)nc2c1=O	4.5µM*
CC(=O)N1CCCN(S(=O)(=O)c2ccccc2)CCC(=O)NCC1	-12%
CC(=O)N1CCCC(C(=O)N2CCC3(CC2)C(=O)N(C)c2ccccc23)C1 (centres undefined)	-9%
O=C(C1CC1)N1CCCC(c2nc(CCOCC3CCOCC3)no2)C1 (centres undefined)	-4%
COc1ccc(C2Cn3nnc(-c4nc(-c5ccc(Cl)cc5)no4)c3CO2)cc1 (centres undefined)	i
